{"source": "the supplement of paper PMC8728848", "assay_in_all_cases": "glycan array binding signal (z-score within array); higher = stronger binding", "details_in_all_cases": "glycan notation: IUPAC condensed, linker removed", "key": {"Fuc(a1-2)Gal(b1-4)GlcNAc": {"target": "Fuc(a1-2)Gal(b1-4)GlcNAc", "summary_of_the_method": "(§1)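 The binding signal is a Z-score computed within each array and averaged over linkers. Arrays of the same protein sequence at different concentrations or buffers were also averaged together. Data originate from 3228 arrays in the Consortium for Functional Glycomics database, kept only where the protein sequence was available.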"}, "[1]": {"target": "Fuc(a1-2)[Gal(a1-4)]Gal(b1-4)GlcNAc", "summary_of_the_method": "as §1"}, "[2]": {"target": "Fuc(a1-2)[GalNAc(a1-3)]Gal(b1-4)GlcNAc(b1-2)Man(a1-3)[Fuc(a1-2)[GalNAc(a1-3)]Gal(b1-4)GlcNAc(b1-2)Man(a1-6)]Man(b1-4)GlcNAc(b1-4)GlcNAc", "summary_of_the_method": "as §1"}, "[3]": {"target": "Fuc(a1-2)[GalNAc(a1-3)]Gal(b1-4)GlcNAc(b1-3)Gal(b1-4)GlcNAc", "summary_of_the_method": "as §1"}, "[4]": {"target": "Fuc(a1-2)[GalNAc(a1-3)]Gal(b1-4)GlcNAc(b1-3)Gal(b1-4)GlcNAc(b1-3)Gal(b1-4)GlcNAc", "summary_of_the_method": "as §1"}, "[5]": {"target": "Fuc(a1-2)[GalNAc(a1-4)]Gal(b1-4)GlcNAc", "summary_of_the_method": "as §1"}, "[6]": {"target": "Gal(a1-4)Gal(b1-4)GlcNAc(b1-3)Gal(b1-4)Glc", "summary_of_the_method": "as §1"}, "Gal(a1-4)GlcNAc": {"target": "Gal(a1-4)GlcNAc", "summary_of_the_method": "as §1"}, "[7]": {"target": "Gal(b1-3)GlcNAc(b1-3)Gal(b1-4)Glc", "summary_of_the_method": "as §1"}, "[8]": {"target": "Gal(b1-3)GlcNAc(b1-3)Gal(b1-4)GlcNAc", "summary_of_the_method": "as §1"}, "[9]": {"target": "Gal(b1-4)GlcNAc(b1-2)Man(a1-3)[GlcNAc(b1-2)Man(a1-6)]Man(b1-4)GlcNAc(b1-4)GlcNAc", "summary_of_the_method": "as §1"}, "[10]": {"target": "Gal(b1-4)GlcNAc(b1-2)[Gal(b1-4)GlcNAc(b1-4)]Man(a1-3)[Gal(b1-4)GlcNAc(b1-2)[Gal(b1-4)GlcNAc(b1-6)]Man(a1-6)]Man(b1-4)GlcNAc(b1-4)GlcNAc", "summary_of_the_method": "as §1"}, "[11]": {"target": "Gal(b1-4)GlcNAc(b1-3)Gal(b1-4)GlcNAc", "summary_of_the_method": "as §1"}, "[12]": {"target": "Gal(b1-4)GlcNAc(b1-3)[Gal(b1-4)GlcNAc(b1-6)]Gal(b1-4)GlcNAc", "summary_of_the_method": "as §1"}, "[13]": {"target": "Gal3S(b1-4)[Fuc(a1-3)]Glc", "summary_of_the_method": "as §1"}, "Gal6S(b1-4)Glc": {"target": "Gal6S(b1-4)Glc", "summary_of_the_method": "as §1"}, "GalNAc(a1-3)GalNAc": {"target": "GalNAc(a1-3)GalNAc", "summary_of_the_method": "as §1"}, "[14]": {"target": "GlcNAc(a1-4)Gal(b1-4)GlcNAc(b1-3)Gal(b1-4)GlcNAc(b1-3)Gal(b1-4)GlcNAc", "summary_of_the_method": "as §1"}, "[15]": {"target": "GlcNAc(a1-6)Gal(b1-4)GlcNAc", "summary_of_the_method": "as §1"}, "GlcNAc(b1-3)Man": {"target": "GlcNAc(b1-3)Man", "summary_of_the_method": "as §1"}, "[16]": {"target": "GlcNAc(b1-3)[GlcNAc(b1-4)][GlcNAc(b1-6)]GlcNAc", "summary_of_the_method": "as §1"}, "[17]": {"target": "GlcNAc(b1-4)Gal(b1-4)GlcNAc", "summary_of_the_method": "as §1"}, "[18]": {"target": "GlcNAc(b1-4)GlcNAc(b1-4)GlcNAc(b1-4)GlcNAc(b1-4)GlcNAc", "summary_of_the_method": "as §1"}, "GlcNAc(b1-6)GalNAc": {"target": "GlcNAc(b1-6)GalNAc", "summary_of_the_method": "as §1"}, "Kdn(a2-3)Gal(b1-3)GalNAc": {"target": "Kdn(a2-3)Gal(b1-3)GalNAc", "summary_of_the_method": "as §1"}, "[19]": {"target": "Man(a1-2)Man(a1-2)Man(a1-6)[Man(a1-3)]Man", "summary_of_the_method": "as §1"}, "[20]": {"target": "Man(a1-2)Man(a1-3)[Man(a1-6)]Man(a1-6)[Man(a1-2)Man(a1-3)]Man(b1-4)GlcNAc(b1-4)GlcNAc", "summary_of_the_method": "as §1"}, "[21]": {"target": "Man(a1-3)[Man(a1-6)]Man(a1-6)[Man(a1-3)]Man", "summary_of_the_method": "as §1"}, "[22]": {"target": "Neu5Ac(a2-3)Gal(b1-4)GlcNAc", "summary_of_the_method": "as §1"}, "[23]": {"target": "Neu5Ac(a2-3)Gal(b1-4)GlcNAc(b1-3)Gal(b1-3)GlcNAc", "summary_of_the_method": "as §1"}, "[24]": {"target": "Neu5Ac(a2-3)Gal(b1-4)GlcNAc6S", "summary_of_the_method": "as §1"}, "[25]": {"target": "Neu5Ac(a2-6)Gal(b1-4)GlcNAc", "summary_of_the_method": "as §1"}, "[26]": {"target": "Neu5Ac(a2-6)Gal(b1-4)GlcNAc(b1-2)Man(a1-3)[Man(a1-6)]Man(b1-4)GlcNAc(b1-4)GlcNAc", "summary_of_the_method": "as §1"}, "[27]": {"target": "Neu5Ac(a2-6)Gal(b1-4)GlcNAc(b1-3)Gal(b1-4)GlcNAc", "summary_of_the_method": "as §1"}, "[28]": {"target": "Neu5Gc(a2-3)Gal(b1-3)[Fuc(a1-4)]GlcNAc", "summary_of_the_method": "as §1"}}, "note": "Only a selection was taken, and the strongest signals are over-represented in it overall.", "data": [{"binder": "Tachylectin-2 (Tachypleus tridentatus), TAL2_TACTR (protein) VGGESMLRGVYQDKFYQGTYPQNKNDNWLARATLIGKGGWSNFKFLFLSPGGELYGVLNDKIYKGTPPTHDNDNWMGRAKKIGNGGWNQFQFLFFDPNGYLYAVSKDKLYKASPPQSDTDNWIARATEIGSGGWSGFKFLFFHPNGYLYAVHGQQFYKALPPVSNQDNWLARATKIGQGGWDTFKFLFFSSVGTLFGVQGGKFYEDYPPSYAHDNWLARAKLIGNGGWDDFRFLFF", "values": [{"measurement": "glycan array binding signal (z-score)", "setting": "Fuc(a1-2)Gal(b1-4)GlcNAc", "value": -0.309}, {"measurement": "glycan array binding signal (z-score)", "setting": "[1]", "value": -0.436}, {"measurement": "glycan array binding signal (z-score)", "setting": "[2]", "value": 4.37}, {"measurement": "glycan array binding signal (z-score)", "setting": "[3]", "value": 4.29}, {"measurement": "glycan array binding signal (z-score)", "setting": "[4]", "value": 4.11}, {"measurement": "glycan array binding signal (z-score)", "setting": "[5]", "value": 3.88}, {"measurement": "glycan array binding signal (z-score)", "setting": "[6]", "value": -0.296}, {"measurement": "glycan array binding signal (z-score)", "setting": "Gal(a1-4)GlcNAc", "value": 0.001}, {"measurement": "glycan array binding signal (z-score)", "setting": "[7]", "value": -0.315}, {"measurement": "glycan array binding signal (z-score)", "setting": "[8]", "value": -0.357}, {"measurement": "glycan array binding signal (z-score)", "setting": "[9]", "value": -0.295}, {"measurement": "glycan array binding signal (z-score)", "setting": "[10]", "value": -0.294}, {"measurement": "glycan array binding signal (z-score)", "setting": "[11]", "value": -0.367}, {"measurement": "glycan array binding signal (z-score)", "setting": "[12]", "value": -0.43}, {"measurement": "glycan array binding signal (z-score)", "setting": "[13]", "value": -0.39}, {"measurement": "glycan array binding signal (z-score)", "setting": "Gal6S(b1-4)Glc", "value": -0.268}, {"measurement": "glycan array binding signal (z-score)", "setting": "GalNAc(a1-3)GalNAc", "value": 4.41}, {"measurement": "glycan array binding signal (z-score)", "setting": "[14]", "value": 3.96}, {"measurement": "glycan array binding signal (z-score)", "setting": "[15]", "value": 4.99}, {"measurement": "glycan array binding signal (z-score)", "setting": "GlcNAc(b1-3)Man", "value": -0.096}, {"measurement": "glycan array binding signal (z-score)", "setting": "[16]", "value": -0.413}, {"measurement": "glycan array binding signal (z-score)", "setting": "[17]", "value": 1.17}, {"measurement": "glycan array binding signal (z-score)", "setting": "[18]", "value": 0.004}, {"measurement": "glycan array binding signal (z-score)", "setting": "GlcNAc(b1-6)GalNAc", "value": 1.42}, {"measurement": "glycan array binding signal (z-score)", "setting": "Kdn(a2-3)Gal(b1-3)GalNAc", "value": -0.296}, {"measurement": "glycan array binding signal (z-score)", "setting": "[19]", "value": -0.33}, {"measurement": "glycan array binding signal (z-score)", "setting": "[20]", "value": -0.173}, {"measurement": "glycan array binding signal (z-score)", "setting": "[21]", "value": -0.344}, {"measurement": "glycan array binding signal (z-score)", "setting": "[22]", "value": -0.374}, {"measurement": "glycan array binding signal (z-score)", "setting": "[23]", "value": -0.256}, {"measurement": "glycan array binding signal (z-score)", "setting": "[24]", "value": -0.232}, {"measurement": "glycan array binding signal (z-score)", "setting": "[25]", "value": -0.176}, {"measurement": "glycan array binding signal (z-score)", "setting": "[26]", "value": -0.295}, {"measurement": "glycan array binding signal (z-score)", "setting": "[27]", "value": -0.249}, {"measurement": "glycan array binding signal (z-score)", "setting": "[28]", "value": -0.316}]}]}
